Among all 1,600 compounds or so, about 20 (1%) showed an effect of 50% or more. What follows is part of a selection rich in strong results, with near analogues and random picks from the rest.
System: T1, E. coli pLC1021 (luc-trpAt trans-translation reporter)
T1 construct: pLC1021 luc-trpAt reporter strain
Set-up: species or system Escherichia coli pLC1021; luc-trpAt non-stop luciferase reporter; luminescence rises when trans-translation is inhibited; normalized to KKL-35 and DMSO
Settings: reporter signal, KKL-35 = 100%; rise means trans-translation inhibition; 2 h, 20 µM
Procedure: The luciferase screen was performed as previously described ([16]). […] 48 µL of cells was transferred to white 96-well plates, and 2 µL DMSO or 20 µM compound, or 20 µM KKL-35 was added. Plates were sealed with adhesive film, vortexed gently to mix, and incubated at room temperature for 2 h. 50 µL Bright-Glo reagent (Promega, Madison, WI) was added to each well, and the plates were sealed with adhesive film, vortexed vigorously, and incubated for an additional 10 min at room temperature. Luminescence was measured at 560 nm using a SpectraMax i3 microplate reader and readings for each plate were normalized to the average of three KKL-35-treated wells (positive control) and three DMSO-treated wells (negative control) within the plate to correct for plate-to-plate and day-to-day variations. Results from at least two biological repeats were averaged, and GraphPad Prism was used to plot the data. We screened a library of 1,601 anti-tubercular small molecules for their ability to inhibit trans-translation using a luciferase reporter in Escherichia coli. In this luc-trpAt reporter, the firefly luciferase gene has a trpA transcriptional terminator before the stop codon, such that luciferase is translated from a non-stop mRNA ([16]). When trans-translation is active, the luciferase will be tagged and degraded, but when trans-translation is inhibited, active luciferase will accumulate, resulting in a luminescent signal when luciferin is added. Luciferase activity was measured after growth in the presence of compounds from the library at 20 µM, using the known trans-translation inhibitor KKL-35 as a positive control (Fig. 1A) ([16], [17]). Compounds with activity one standard deviation above the median were scored as positive (Fig. S1 and Table S1).

Row | Structure (SMILES) | % activation
1 | Cc1ccc(-n2cc(CN(C)Cc3cc(C)[nH]n3)c(-c3ccc(F)cc3)n2)cc1 [KKL-0319] | 0%
2 | Cn1cc(CCNC(=O)Nc2ccc(N3CCCCC3)nc2)cn1 [KKL-1828] | 0%
3 | Cc1cc(=O)oc2cc(OCC(=O)OC3CCCCC3)ccc12 [KKL-1250] | 7%
4 | FC(F)(F)c1nnc2ccc(Sc3nnc(-c4ccco4)o3)nn12 [KKL-1754] | 1%
5 | CCCOC(=O)c1ccc(NC(=S)NC(=O)c2ccc(Cl)cc2)cc1 [KKL-0761] | 3%
6 | CCCCc1ccc(C(=O)Nc2nccc3ccccc23)nc1 [KKL-1763] | 50%
7 | O=[N+]([O-])c1cccc(NC(S)=Nc2ccc(Cl)c(C(F)(F)F)c2)c1 [KKL-1319] | 0%
8 | O=C(CCCSc1ccccc1)Nc1nc(-c2ccccn2)cs1 [KKL-0800] | 1%
9 | O=C(Oc1c(Cl)cc(Cl)c2cccnc12)c1ccccc1[N+](=O)[O-] [KKL-1418] | 90%
10 | CCn1cc(C(=O)O)c(=O)c2cc(F)c(N3CCNCC3)cc21 [KKL-0831] | 56%
11 | O=C(Oc1cccc2cccnc12)C(Cc1ccccc1)N1C(=O)C2C3CCC(C3)C2C1=O (stereo not shown) [KKL-1364] | 9%
12 | Cc1ccc2nc(C(F)(F)F)c(C(=O)NCc3cc(Cl)cc(Cl)c3)n2c1 [KKL-1785] | 16%
13 | COc1ccc(O)c(CN2CCCC(N3CCN(c4cccc(C(F)(F)F)c4)CC3)C2)c1 (stereo not shown) [KKL-0660] | 1%
14 | COC(=O)c1cccc(NC(=S)NC[C@H]2C[C@@H]3CCN2C[C@@H]3c2cc(-c3ccc4ccccc4c3)nn2C)c1 [KKL-1596] | 71%
15 | Clc1cc(Br)ccc1OCCCCn1ccnc1 [KKL-1286] | 0%
16 | CCCc1cc2c(=O)c(-c3ccc4c(c3)OCCCO4)coc2cc1OCC(=O)OCC [KKL-1419] | 0%
17 | O=C(NCCCc1ccc(F)cc1)c1cc(-c2ccccn2)[nH]n1 [KKL-0693] | 0%
18 | OC(CN1CCC(O)(c2ccc(F)cc2)CC1)c1ccc(-c2ccccc2)cc1 (stereo not shown) [KKL-0933] | 0%
19 | Cc1ccc(C(=O)NCCC2=CCCCC2)cc1Br [KKL-1393] | 0%
20 | CCc1ccc(Nc2nnc(SCc3cc(C)on3)s2)cc1 [KKL-1791] | 0%
21 | CN(C)c1ccc(N=Nc2nc3ccccc3n2C)cc1 [KKL-1056] | 0%
22 | COc1ccc(-c2cc(=O)c3cc(OCC(=O)OC(C)C)ccc3o2)cc1 [KKL-1864] | 2%

Row | Structure (SMILES) | % activation
23 | Cc1ccc(NC(=O)C(Cl)Cl)cc1[N+](=O)[O-] [KKL-1373] | 4%
24 | OC(CN1CCC2(CC1)CC(O)c1cc(F)ccc1O2)c1ccc2c(c1)CCCC2 (stereo not shown) [KKL-0925] | 0%
25 | COC(=O)[C@@H]1Cc2c([nH]c3ccccc23)[C@H]2C[C@H](NCc3cccnc3)C[C@@H](c3ccc(C(F)(F)F)cc3)N21 [KKL-1613] | 0%
26 | O=C(NCc1cc(Cl)cc(Cl)c1)c1c(C(F)(F)F)nc2ccccn12 [KKL-1807] | 0%
27 | Cc1cc(Cl)ccc1NC(=O)CCc1ccc(S(=O)(=O)NC(C)C)cc1 [KKL-1581] | 0%
28 | Cc1ccc2cc3c(nc2c1C)OC(=O)N(C1CCCC1)C3 [KKL-0690] | 1%
29 | CC(C)(C)C(=O)CC1(O)Oc2ccccc2N=C1C=C(O)C(C)(C)C (stereo not shown) [KKL-1740] | 6%
30 | O=C(C[n+]1nc(CNc2ccc(Cl)cc2)n2c1CCCCC2)c1ccc(Br)cc1 [KKL-1021] | 9%
31 | NC1CCc2nc(-c3cccnc3)nc(Nc3cccc(C(F)(F)F)c3)c2C1 (stereo not shown) [KKL-0530] | 124%
32 | Cc1nn(-c2ccc(F)cc2)c2nc(O)c(CNCc3ccccc3F)cc12 [KKL-0342] | 0%
33 | CCOC(=O)c1cnc(-n2nc(C)cc2C)nc1Nc1ccc(N(C)C)cc1 [KKL-0889] | 0%
34 | Cc1ccc(Nc2c(-c3ccccn3)nc3ccc(C)cn23)cc1 [KKL-1199] | 4%
35 | O=C(c1ccc(Cl)cc1)c1ccc(CSc2nnc(-c3ccccc3)o2)o1 [KKL-1212] | 0%
36 | Cc1ccc(C(=O)Oc2ccc(Cl)c3cccnc23)cc1[N+](=O)[O-] [KKL-1383] | 0%
37 | CCn1cc(C(=O)O)c(=O)c2cc(F)c(N3CCN(C(S)=Nc4cc(C(F)(F)F)ccc4Cl)CC3)cc21 [KKL-1476] | 5%
38 | Cc1ccccc1OCCCON1C(=N)N=C(N)NC1(C)C [KKL-1698] | 11%
39 | CC(=O)NC(=S)NNC(=O)c1ccc(-c2ccccc2)cc1 [KKL-0063] | 99%
40 | Fc1ccc(Nc2nc(-c3ccccn3)cs2)cc1 [KKL-0715] | 18%
41 | CCCCCn1c(=O)c(C(=O)Nc2nc3ccccc3[nH]2)c(O)c2ccccc21 [KKL-1004] | 7%
42 | COc1ccc(Nc2nc(NC3CCNC3)nc3cc[nH]c(=O)c23)cc1CC(=O)c1ccccc1 (stereo not shown) [KKL-1883] | 335%
43 | O=C(Nc1ccc(Cl)cc1)c1cc2c(cc1O)[nH]c1ccccc12 [KKL-0896] | 102%
44 | O=C(NCCCn1ccnc1)c1cccnc1Nc1cccc(C(F)(F)F)c1 [KKL-0554] | 15%

Row | Structure (SMILES) | % activation
45 | Oc1cccc2ccc(/C=C/c3cccc(F)c3)nc12 [KKL-1464] | 18%
46 | CSc1ccc(-c2nnc(NC(=O)c3ccc(Cl)s3)o2)cc1 [KKL-1706] | 50%
47 | CN(C)S(=O)(=O)c1ccc(C(=O)Nc2nnc(-c3ccc(Cl)s3)o2)cc1 [KKL-1747] | 1%
48 | CN(CCn1ccnc1)Cc1cn(Cc2ccccc2)nc1-c1cc2ccccc2o1 [KKL-0649] | 0%
49 | CN(Cc1ccc(Cl)cc1)C(=O)CCc1nc2ccccc2oc1=O [KKL-1749] | 0%
50 | COc1ccc2[nH]c(CNCCc3nc4cc(Cl)ccc4[nH]3)cc2c1 [KKL-1215] | 0%
51 | CNc1nc(SCC(=O)N(C)Cc2ccc(Cl)s2)nc2ccccc12 [KKL-1768] | 0%
52 | O=C(c1cnn(C(=O)c2ccco2)c1)c1cc(F)ccc1O [KKL-1685] | 3%
53 | O=C(Oc1c(Cl)cc(Cl)c2cccnc12)c1ccc([N+](=O)[O-])cc1 [KKL-0754] | 96%
54 | O=C(C=Cc1cccs1)N1CCN(Cc2ccc(Br)s2)CC1 [KKL-1861] | 0%
55 | CCCCc1cccc(C(=O)Nc2nnc(S(=O)(=O)CCCC)s2)n1 [KKL-1853] | 6%
56 | CCOC(=O)COc1ccc(S(=O)(=O)Nc2c(C)cccc2CC)cc1 [KKL-1460] | 0%
57 | CCN(CC)c1ccc(NC(S)=NCCc2ccc(OC)c(OC)c2)cc1 [KKL-1550] | 0%
58 | Cn1nc(-c2ccc3ccccc3c2)cc1[C@H]1CN2CC[C@H]1C[C@@H]2COC(=O)Nc1cccc(C(F)(F)F)c1 [KKL-0323] | 0%
59 | COc1ccccc1C1(O)CCN(Cc2cnn(-c3ccc(C)cc3)c2)CC1 [KKL-0553] | 7%
60 | N#Cc1cc2c(ccc3ccccc32)oc1=O [KKL-1386] | 0%
61 | CN1CCN(c2ccc(NC(=S)NC(=O)c3ccc(-c4cccc(Cl)c4)o3)cc2)CC1 [KKL-0357] | 18%
62 | COC(=O)C(CCSC)NC(=O)c1cc(COc2ccc(F)cc2Cl)on1 (stereo not shown) [KKL-0497] | 9%
63 | CC(C)(C)c1ccc(C(=O)NC(=S)N2CCCC2)cc1 [KKL-1436] | 12%
64 | CCOC(=O)Cc1csc(NC(=O)c2c(O)c3ccccc3n(CCC(C)C)c2=O)n1 [KKL-1615] | 75%
65 | CSCCC(=O)N1CCCC(C(=O)Nc2cccc(-c3cccc(C)c3)c2)C1 (stereo not shown) [KKL-0499] | 0%
66 | Cc1cccc(NC(=S)NC(=O)CC23CC4CC(CC(C4)C2)C3)c1 [KKL-1311] | 0%

Row | Structure (SMILES) | % activation
67 | Clc1ccc(Nc2nc(-c3ccccn3)cs2)nc1 [KKL-1793] | 0%
68 | CCOc1ccc(NC(=O)CSc2nc3ccc([N+](=O)[O-])cc3s2)cc1 [KKL-1417] | 0%
69 | CC(C)(C)c1ccc(C(=O)Nc2ccc(NC(=S)NC(=O)c3cccs3)cc2)cc1 [KKL-0310] | 0%
70 | Cc1cc(C)c(-n2cccn2)c(CN(CCCn2ccnc2)Cc2ccc(F)cc2)c1 [KKL-1032] | 8%
71 | O=C(Nc1ccc(Cl)cc1C(F)(F)F)c1ccc([N+](=O)[O-])o1 [KKL-0712] | 0%
72 | COc1ccc(-c2cncc(-c3cc(N4CCN(CCO)CC4)nc(-c4ccccc4)n3)c2)cc1 [KKL-1682] | 0%
73 | CSc1nccc(N2CCCC(CCC(=O)NCc3ccc(F)c(F)c3)C2)n1 (stereo not shown) [KKL-0346] | 0%
74 | COC(=O)COc1ccc(NC(=O)c2ccccc2I)cc1 [KKL-1569] | 0%
75 | Cc1nc(-c2ccccc2Br)cc([C@H]2CN3CC[C@H]2C[C@@H]3CNC(=O)c2ccc(C(C)(C)C)cc2)n1 [KKL-1598] | 0%
76 | CCCN=C1C(=O)c2ccccc2C(O)=C1N(C(C)=O)c1cccc(F)c1 [KKL-0978] | 0%
77 | CC(=O)Nc1ccc2cccc(O)c2n1 [KKL-0957] | 55%
78 | Cc1ccc2[nH]c3c(c2c1)CCCC3NCCCOc1ccc(F)cc1 (stereo not shown) [KKL-0771] | 84%
79 | COc1ccc(C(=O)NC(=S)Nc2ccc(N3CCCCC3)cc2)cc1OC [KKL-1472] | 0%
80 | Cc1cnc(N2CCN[C@@H](Cc3ccccc3)C2)nc1Oc1ccc(-n2ccnc2)cc1 [KKL-1724] | 6%
81 | NC1CCc2nc(-c3ccncc3)nc(Nc3cccc(C(F)(F)F)c3)c2C1 (stereo not shown) [KKL-0541] | 802%
82 | O=C(Cc1ccc(F)cc1)Nc1nc(-c2ccccn2)cs1 [KKL-1688] | 13%
83 | Nc1nc(N)c2c(Sc3ccc4ccccc4c3)cccc2n1 [KKL-1710] | 0%
84 | O=C(Nc1ccc2c(c1)OCCO2)c1cccc2nc3ccccc3nc12 [KKL-0843] | 0%
85 | FC(F)(F)c1cccc(-n2cc(-c3ccccc3)c3c(NCc4cccnc4)ncnc32)c1 [KKL-1573] | 0%
